Source: PubChem (National Center for Advancing Translational Sciences (NCATS))
TexasRed fluor: counter-screen for TRb-SRC2 inhibitors: fluorescence interference; AID 1479; TRb/SRC2 Texas Red total fluorescence interference; Potency, µM (series often up to 106 µM), without a hit: at the highest dose fluorescence change, negative = quenching; 280,000 tested, 0.29% active; active = well fitted curve in either direction with a large enough effect; inconclusive = small, poorly fitted or top-dose-only effect; also: potency is read from the fitted curve at half-maximal effect
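Flags fluorescent or light-absorbing compounds by total fluorescence, S + 2P, at 555 nm excitation and 632 nm emission. Mixture: 20 nM Texas Red SRC2 peptide, 0.6 uM human TRb LBD, 1 uM T3, 5% DMSO; compound exposure 5 h at ambient temperature.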
Tau fibril ThT: blocks human tau fibril formation measured by thioflavin T. Potency, µM (highest dose often 57.4 µM), for the others: at the top dose activity, negative = inhibition, usual class: inhibitors. AID 1460. recombinant tau K18 P301L, heparin-induced fibrillization, ThT fluorescence. 270,000 tested, 2.1% active. P10636; also: potency is read from the fitted curve at half-maximal effect; nearly all actives have a fitted effect of over 55% in size
Target sequence (P10636 561-689 P618L limits assumed): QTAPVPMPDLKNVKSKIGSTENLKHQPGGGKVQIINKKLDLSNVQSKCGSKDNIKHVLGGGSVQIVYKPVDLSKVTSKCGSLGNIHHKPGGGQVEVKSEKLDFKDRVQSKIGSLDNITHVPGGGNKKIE
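K18 P301L tau (15 uM + 0.24 uM Alexa 594-tagged), heparin 20 uM, NaOAc pH 7, 6 h 37 C; ThT 30 uM, 1 h RT, ex 450/em 510 nm.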
PNC assembly inh: blocks assembly of the perinucleolar compartment. PC3M PTB-GFP, PNC prevalence imaging, 16 h; hits give low values. activity change (PNC), negative = inhibition, % at 10 µM. 140,000 tested, 3.1% active. AID 2417;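 active = readout at or below -70, meaning at least 70% loss of cells showing the perinucleolar compartment, a nuclear body marking cancer cells; inconclusive = readout between -30 and a set limit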;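 also: plate controls were DMSO wells for no effect and camptothecin positive control wells for full effect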
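PC3M cells stably expressing PTB-GFP, 750–1000 cells/well, treated 16 h at 37 °C with compound (23 nl of library stock), in duplicate. After paraformaldehyde fixation and Hoechst stain, imaged at 20x; PNC prevalence scored by image analysis.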
Tau fibril FP: blocks human tau fibril formation measured by polarization | K18 P301L tau heparin fibrillization, Alexa594 FP, 6 h | AID 1468 | P10636 | Potency, µM (series often up to 57.7 µM), for the others: at the top dose activity, negative = inhibition, hits mostly inhibitors | 280,000 tested, 0.39% active; also: potency is read from the fitted curve at half-maximal effect; nearly all actives have a fitted effect of over 55% in size
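Heparin (20 uM) drove fibril formation of recombinant tau K18 P301L, 15 uM unlabeled with 0.24 uM Alexa 594 label, for 6 hr at 37 C in 100 mM sodium acetate pH 7. Fluorescence polarization (555/632 nm) read 1 hr after 30 uM ThT.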
Tau fluor cs: counter-screen for tau fibril formation inhibitors; AID 1463; 280,000 tested, 0.93% active; Potency, µM (series often up to 57.7 µM), without a hit: at the top dose activity change, negative = decrease; tau K18 P301L (four-repeat tau fragment) Alexa594 fluorescence, heparin fibrillization; also: potency is read from the fitted curve at half-maximal effect; nearly all actives have a fitted effect of over 55% in size
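Human K18 P301L tau (15 uM unlabeled plus 0.24 uM Alexa 594-labeled, final) in 100 mM sodium acetate pH 7 was mixed with compound and 20 uM heparin and incubated 6 hr at 37 C.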
TRb-SRC2 inh: disrupts binding of human TR beta to SRC2 | P10828 | TRbeta-SRC2 peptide binding, fluorescence polarization; receptor liganded with 1 µM T3 | Potency, µM (top dose mostly 106 µM), without a hit: top-dose activity change, negative = inhibition, most hits filed as inhibitors | 280,000 tested, 0.065% active | AID 1469;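 also: potency is read from the fitted curve at half-maximal effect; plate controls were bound peptide for no effect and peptide without receptor for full effect; nearly all actives have a fitted effect of over 50% in size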
Target sequence (P10828 whole entry, looked up): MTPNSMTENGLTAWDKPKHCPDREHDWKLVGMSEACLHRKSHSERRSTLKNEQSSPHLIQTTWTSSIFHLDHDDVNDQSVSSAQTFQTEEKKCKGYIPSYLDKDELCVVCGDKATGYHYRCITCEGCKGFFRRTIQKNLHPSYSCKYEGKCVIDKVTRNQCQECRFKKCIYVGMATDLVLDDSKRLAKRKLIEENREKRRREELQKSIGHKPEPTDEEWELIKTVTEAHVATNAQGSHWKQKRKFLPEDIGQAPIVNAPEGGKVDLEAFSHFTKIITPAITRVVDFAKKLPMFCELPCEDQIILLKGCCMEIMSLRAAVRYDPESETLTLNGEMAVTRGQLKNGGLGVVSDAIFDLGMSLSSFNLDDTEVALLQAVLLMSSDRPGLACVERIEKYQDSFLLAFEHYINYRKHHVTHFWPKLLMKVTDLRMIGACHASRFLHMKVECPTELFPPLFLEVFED
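Each compound concentration gave % activity, normalized to unbound and bound Texas Red SRC2 controls, from polarization read after 5 hr ambient incubation with T3-loaded human TRb LBD.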
* = called active by the depositor; ? = inconclusive; . = no result shown; ! = not confirmed by another sample; [ ] = remark or other dose. Sampled rows, rich in hits. Any-hit rate of the full collection: about 4.6%. Unless noted, calls follow the shape of the dose curve; as a rule, active = well fitted curve in the direction sought with a large enough effect; inconclusive = small, poorly fitted or top-dose-only effect, or another doubt; inactive = no such curve, though single readings can be large; an effect the other way counts as inactive or inconclusive. Unless noted, % is scaled to controls: 0 for no effect and ±100 for the full control effect.

SMILES	TexasRed fluor	Tau fibril ThT	PNC assembly inh	Tau fibril FP	Tau fluor cs	TRb-SRC2 inh
Fc1cccc(Cl)c1CNc1ccc(N2CCCC2)cc1	16%	5.6µM*	.	11µM*	?	-19%
COC(=O)Cn1c(=O)c2c(nc3n2CCN3c2cccc(C)c2)n(C)c1=O	6%	?	.	-6%	-11%	11%
COc1cccc(OC)c1C(=O)Oc1ccc2c(c1)O/C(=C\c1ccncc1)C2=O	2%[53 µM]	?	29	-9%	-29%	6%[53 µM]
CNC(=S)Nc1cc(C(F)(F)F)ccc1Cl	1%	-4%	-86*	-1%	-2%	2%
COc1ccc(C)cc1NC(=O)C1CCN(S(=O)(=O)c2ccc3c(c2)CCCN3C(C)=O)CC1	-1%	-1%	.	6%	-10%	-1%
Clc1ccc(-c2nc3cnccn3c2Nc2ccc3c(c2)OCO3)cc1	-1%	?	?	?	14µM*[quencher]	3%
CCOC(=O)NCc1ccc(S(=O)(=O)Nc2ccccc2C)cc1	0%	-5%	-24	0%	-2%	8%
CC(=O)NN1C(=O)/C(=C/c2ccc(Br)o2)SC1=S	17%	16µM*	32	?	?	22%
C=CCN1C(=O)/C(=C\c2ccc(OC(=O)c3ccco3)c(OC)c2)SC1=S	-3%	?	.	12%	?	4%
O=C(COC(=O)Cc1ccccc1[N+](=O)[O-])NCC1CCCCC1	3%	-9%	.	-5%	-7%	-5%
CCOC(=O)C(C(=O)OCC)c1cc(Br)c2noc3c2c1C(=O)c1ccccc1-3	-9%	1.1µM*	-83*	2.2µM*	2.5µM*[quencher]	-5%
CC(=O)Nc1ccc(N=Nc2c(C)[nH]n(C(N)=S)c2=O)cc1	-7%	8.9µM*	.	-7%	-22%	1%
CCOc1cc2[nH]c(=O)n(CCCCC(=O)N3CCCCCC3)c(=O)c2cc1OCC	-3%	4%	-100*	3%	-2%	-2%
CCOC(=O)C1(C)C=C(Nc2ccc(Br)cc2)C(=O)N1c1ccccc1 (stereo not given)	-2%	6%	.	-10%	0%	-8%
CCOC(=O)COc1ccccc1C1C(C(=O)OC)=C(C)NC2=C1C(=O)c1ccccc12 (stereo not given)	-5%	14µM*	.	11%	14µM*[quencher]	6%
CCCn1c(Nc2ccccc2C)nc2ccccc21	2%	-3%	20	5%	-3%	-20%
COc1ccc(/C=C/C(=O)c2cc(Cl)ccc2O)c(OC)c1	1%	16µM*	.	-5%	-24%	1%
COc1ccc(CCC(=O)NCCc2csc(-c3cccc(F)c3)n2)cc1	-3%	-7%	.	-1%	-4%	9%
Cc1ccc(-c2[nH]nc(N)c2N=Nc2cccc(Cl)c2C)cc1	-2%	13µM*	83	?	6.3µM*[quencher]	3%
Nc1[nH]nc2c1NN(c1ccc(Cl)cc1Cl)N2	-6%	3.5µM*	-14	?	?	-9%
CN1C(=O)c2ccccc2C1=O	2%[201 µM]	.	.	.	.	8%[201 µM]
O=C(/C=C/c1ccccc1)c1ccccn1	-1%	?	110	10%	-3%	-2%
COc1ccc(C2C(C(=O)NCc3ccccn3)c3ccccc3C(=O)N2C)cc1OC (stereo not given)	-9%	4%	-88*	4%	0%	-7%
Cn1cccc1/C=C1\SC(=S)N(CC(=O)O)C1=O	-5%	11µM*	42	-3%	0%	-8%
CNc1ccc(Br)cc(C(=O)/C=C/c2ccc(OC)cc2)c1=O	-10%	14µM*	-109*	?	?	-5%
SMILES	TexasRed fluor	Tau fibril ThT	PNC assembly inh	Tau fibril FP	Tau fluor cs	TRb-SRC2 inh
O=C(Cc1n[nH]c(=O)c2ccccc12)OCC(=O)c1ccc2c(c1)OCCO2	-7%	?	-102*	7%	-8%	4%
C/C(=C\C(=O)C(F)(F)F)Nc1ccc(C)cc1	1%	-3%	?	?	-1%	0%
COc1ccc(-c2csc(Nc3ccccc3)n2)cc1	-4%	?	.	6%	28µM*[quencher]	0%
COC(=O)c1c(-c2cccs2)csc1NC(=O)c1ccc(C(C)C)cc1	0%	?	.	?	-19%	-10%
O=C(CSc1nc(-c2ccco2)cc(C(F)(F)F)n1)Nc1ccc(C(=O)N2CCOCC2)cc1	-3%	-1%	-100*	-2%	-9%	1%
CCOc1ccc(-c2[nH]ncc2-c2csc(C)n2)c(O)c1	1%	-2%	-14	7%	-16%	-10%
Cc1ccc2c(c1C)NC(C(=O)O)C1CC=CC21 (stereo not given)	-21%	11µM*	?	?	?	-17%
O=C(NNc1c2ccccc2nc2ccccc12)c1ccc(O)cc1O	-29%	2.2µM*	?	8%	13µM*[quencher]	8%
O=C(Nc1nc(-c2cc3ccccc3oc2=O)cs1)c1ccco1	-3%	1%	?	-14%	-12%	-3%
O=C(O)/C=C/C(=O)NNC(=O)c1ccc(Br)cc1	-6%	?	-16	-2%	-8%	0%
COC(=O)C(C)Oc1ccc(=O)[nH]n1 (stereo not given)	0%	1%	43	-1%	-2%	-19%
Cc1cc(C)n2ncc(C(=O)NCCc3ccccc3)c2n1	2%	-2%	8	11%	4%	-14%
Cc1ccc(Cl)cc1-n1ncc2c(NNC(=O)c3ccco3)ncnc21	1%	-14%	.	0%	-24%	-3%
CCN(C(=O)c1ccco1)c1nnc(-c2ccc(OC)cc2)s1	1%	-12%	-100*	-3%	-10%	-5%
Cc1ccc(Cn2cccc2/C=N/NC(=S)Nc2ccc(C)cc2)cc1	-2%	-1%	.	0%	-22%	-10%
COc1cc(/C=C2\SC(=S)N(Nc3ccccc3)C2=O)ccc1O	1%	11µM*	-15	11%	28µM*[quencher]	1%
COc1ccc(NC(=O)c2c(N)no[n+]2[O-])cc1	-4%	-13%	.	-6%	-10%	-3%
COc1ccc2c(c1OC)C(Cc1ccccc1)N1CCc3cc4c(cc3C1=C2)OCO4 (stereo not given)	0%	16µM*	.	-11%	?	4%
COC(=O)C1=C(C)Nc2ncnn2C1c1ccc(OC(=O)c2ccccc2)cc1 (stereo not given)	1%	-6%	-24	-8%	-6%	-5%
COc1cc(/C=N/NC(=O)c2ccc(CSc3nncn3C)cc2)cc(OC)c1O	-11%	?	.	1%	-4%	-2%
O=C(O)Cc1sc(N/N=C\c2ccccc2)nc1-c1ccccc1	-2%[53 µM]	10µM*	31	?	?	2%[53 µM]
